The values below come from PubChem BioAssay AID1053124 (Broad Institute, 2014).

Each structure is given as a SMILES string. Measured potencies and affinities stand elsewhere. Activity calls are given as the source filed them.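 How the source made its calls: active means cell killing whose fitted half-effect concentration is at most twice the top valid dose tested; inconclusive means flat curve with 30 to 70% killing, or a poor fit; inactive means effect in the rising direction, plus the rest.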

The assay in a line: A549 cell cytotoxicity, dose response, cytotoxicity control, ATP luminescence, cherry-pick, set 2 (AID 1053124).

For the molecule `CC(C)(C)[C@H]1CCC(=O)N([C@H](CSc2ccccc2)Cc2ccccc2)CC1`, the outcome was inactive.

Take `Cc1ccc2c(c1)-c1c(cnn1CC(=O)Nc1ccccc1N1CCN(C)CC1)CO2`: the result was inactive. Regarding `CCOC(=O)C(NC(=O)c1ccccc1)(OCC1(CC)COC1)C(F)(F)F` (centres undefined), the molecule was classed as inactive.

As to `CN1CCc2c(sc(NC(=O)Cc3ccccc3)c2C#N)C1`, the molecule was classed as inactive.

In the case of `Nc1ccc2nc(-c3ccccc3)cnc2c1`, the call was inactive.

With `CN1c2ccc(Cl)cc2C(=O)NC1C1CC=CCC1` (centres undefined), the outcome was inactive. On to `CCCOc1ccc(NC(=O)c2c(-c3ccccc3)noc2C)cc1`, for which the result was inactive. With `Cc1c(C=O)c2ccccn2c1C(=O)c1cccs1` the entry was “inactive”; with `Cc1c(C(=O)NCc2ccc(Cl)c(Cl)c2)sc(=O)n1Cc1cccc(F)c1`, “inactive”; with `O=C(CCc1c[nH]c2ccccc12)OCC(=O)c1ccccc1`, “inactive”. With `CCOCCCNC(=S)N1CCCN(c2nc3cc(C)c(C)cc3cc2C#N)CC1` the entry was “inactive”; with `Cc1ccc2nc3c(cc(S(=O)(=O)c4ccccc4)c(=N)n3Cc3ccco3)c(=O)n2c1`, “inactive”; with `COc1ccc(C(=O)c2sc3nc(-c4ccc(OC)cc4)ccc3c2N)cc1`, “inactive”. With `CCOc1ccc2nc(NCCCNS(=O)(=O)c3ccc(C)cc3)c(C#N)cc2c1`, the molecule was called inactive. Take `CCc1nc(SCC(=O)c2ccccc2)c2ccccc2n1`: the outcome was inactive. Regarding `CC(=O)Oc1ccc(C(=O)Nc2cc(C)on2)cc1`, the result was inactive. For `COCc1cc(C)nc(SCC(=O)Oc2ccc(Cl)cc2)c1C#N`, the outcome was inactive. With `Cc1cccn2c(=O)c3cc(C(N)=S)c(=N)n(CCCOC(C)C)c3nc12` the entry was “inactive”; with `[O-]/[N+](=C/c1ccccc1)c1ccccc1`, “inactive”. For `CNNC(=S)NC1CC2CC1C1C=CCC21` (centres undefined), the molecule was classed as inactive. Regarding `COCCn1c(=N)c(S(=O)(=O)c2ccc(F)cc2)cc2c(=O)n3ccccc3nc21`, the call was inactive. `Cc1cccn2c(=O)c3cc(C#N)c(=NC(=O)c4cccs4)n(CC(C)C)c3nc12`: the result was inactive. In the case of `CC1CCN(C(=O)COc2cccc3c2CCN(Cc2ccccc2)C3=O)CC1`, the call was inactive. In the case of `COc1ccc(S(=O)(=O)N2CCCC2CNC(=O)C(=O)NC2CCCC2)cc1` (centres undefined) it was “inactive”; in that of `CCCN1CCN(C(=O)c2ccc(CS(=O)c3ccc(Br)cc3)o2)CC1` (centres undefined), “inactive”. As to `O=C(Cn1ccc([N+](=O)[O-])n1)N1CCCCCC1`, the molecule was classed as inactive. In the case of `CCOc1ccc(C(=O)c2cc3ccc(O)cc3oc2=O)cc1`, the result was inactive. As for `Cc1ccc(O)c(NC(=S)NC(=O)COc2ccc(Br)cc2)c1`, the molecule was called inactive. Consider `CSc1ccc(Cn2c(C)c(C(=O)NCc3cccc(Cl)c3)sc2=O)cc1`, for which the molecule was called inactive. In the case of `COc1cc(C(=O)OCC(C)=O)cc(NC(=O)c2ccco2)c1OC`, the molecule was called inactive.

As to `CC(C)c1ccc(/C=C2\Oc3c(ccc(O)c3CN3CCN(C)CC3)C2=O)cc1`, the molecule was classed as inactive. `COc1ccccc1OCc1ccc(C(=O)N(C)c2ccccc2)o1`: the molecule was classed as inactive.

On to `C=Cc1ccc(Cn2c(C)c(C(=O)NCc3cccc(C)c3)sc2=O)cc1`, for which the molecule was called inactive.

Turning to `N#Cc1ccc(OCC(=O)OCC(=O)N2CCc3ccccc32)cc1`, the result was inactive. In the case of `CC(=O)N=c1c(C#N)cc2c(=O)n3ccccc3nc2n1CCCOC(C)C` it was “inactive”; in that of `CCOCCCNc1nc2nc3ccc(C)cn3c(=O)c2cc1C(=O)NCC1CCCO1` (centres undefined), “inactive”. For the molecule `O=C(CCCN1C(=O)CSc2ncccc21)N1CCN(Cc2ccccc2)CC1`, the outcome was inactive.

Consider `COCCNC(=S)N/N=C/c1ccc(-c2ccc([N+](=O)[O-])cc2)o1`, for which the result was inactive.

As for `CCOC(=O)c1cc2c(=O)n3cccc(C)c3nc2n(CC(C)C)c1=NC(=O)c1ccco1`, the call was inactive.
